Over roughly 33,000 sequences, “e-score” has its median near -0.05; the highest 2% begin near 0.38. The list comes from a sample in which the highest values are over-represented; it also holds similar and randomly drawn sequences.

Our source for the binding signal values is PMC10668032, “Altered binding affinity of SIX1-Q177R correlates with enhanced WNT5A and WNT pathway effector expression in Wilms tumor”.

This experiment addresses T1, SIX1-Q177R homeodomain (human, UniProt Q15475 108-198, Q177R).
T1 sequence: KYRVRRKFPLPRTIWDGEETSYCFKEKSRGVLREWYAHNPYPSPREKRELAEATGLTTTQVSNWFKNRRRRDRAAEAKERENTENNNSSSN
The experiment is described as follows: universal protein binding microarray; Universal all-10-mer PBM (8x60K, AMADID 030236), 300 nM GST-tagged protein, Alexa Fluor 488 anti-GST; buffer, salt, pH and temperature not stated (as in Berger); high values mean tight binding. Particulars: protein: ivt; tags: N-terminal GST; dsDNA, one strand shown. Put shortly:
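GST-tagged homeodomains were made by in vitro transcription/translation and quantified by anti-GST western blot against a recombinant GST standard curve. They were applied in duplicate at 300 nM final concentration to universal 'all 10-mer' protein binding microarrays (8×60K format). Binding was quantified as 8-mer E-scores with the Universal PBM Analysis Suite.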
Take CCCGGCCC: the binding signal was 0.167 ± 0.00402 E-score.
Take ATAGCACG: the binding signal amounted to 0.157 ± 0.0235 E-score.
With TGACGACA, the binding signal came to 0.212 ± 0.00725 E-score.
In the case of GCCGGGTA, the binding signal came to 0.197 ± 0.033 E-score.
The figure for ATATATAC is 0.154 ± 0.00578 E-score; for ACCTATAA it is 0.177 ± 0.008 E-score; for GGAAGACA it is 0.155 ± 0.0119 E-score.
Turning to GTGTACTA, the binding signal is 0.438 ± 0.0127 E-score.
For ATGTCGTG, the binding signal was 0.222 ± 0.0295 E-score.
In the case of AGCCGGTG, the binding signal stood at 0.282 ± 0.011 E-score.
To GACACCCC belongs 0.487 ± 0.00971 E-score.
Turning to CTGTTACA, the binding signal was 0.238 ± 0.0173 E-score.
As to CCGGGTCA, the binding signal was 0.285 ± 0.0196 E-score.
With ACACGGAC, the binding signal stood at 0.367 ± 0.00972 E-score.
The figure for CACTAAAG is 0.185 ± 0.042 E-score; for CCGTGTCG it is 0.441 ± 0.0221 E-score.
The figure for CTGGATAC is 0.222 ± 0.0101 E-score; for ACATAGTG it is 0.19 ± 0.00926 E-score.
The figure for TAGCTACA is 0.209 ± 0.0332 E-score; for CACGAAAG it is 0.16 ± 0.0281 E-score; for CGCGTACA it is 0.2538 ± 0.00208 E-score.
Turning to CCCCCACA, the binding signal stood at 0.262 ± 0.0205 E-score.
For GGGGTAAA, the binding signal was 0.29 ± 0.0101 E-score.
ACACACTA: the binding signal came to 0.267 ± 0.012 E-score.
The figure for GACCCGCC is 0.18 ± 0.0248 E-score; for GGTCCGGA it is 0.161 ± 0.0425 E-score; for CGCATTAC it is 0.204 ± 0.0114 E-score.
Turning to CGGGTGGC, the binding signal worked out at 0.178 ± 0.0577 E-score.
The figure for ACCCCATA is 0.249 ± 0.00713 E-score.
CGCACACC: the binding signal is 0.395 ± 0.0298 E-score.
Take CAGGTATC: the binding signal amounted to 0.328 ± 0.00751 E-score.
Turning to CACCCGGA, the binding signal came to 0.388 ± 0.0297 E-score.
As to CAACACGC, the binding signal came to 0.363 ± 0.0087 E-score.
Regarding GGAGTCAA, the binding signal came out at 0.2 ± 0.0177 E-score.
In the case of ATGGAGTG, the binding signal was 0.274 ± 0.0146 E-score.
With CACCGGAC, the binding signal came out at 0.315 ± 0.0498 E-score.
For CCGCAACA, the binding signal was found to be 0.17 ± 0.0293 E-score.
In the case of ACGGTGTC, the binding signal worked out at 0.4875 ± 0.00246 E-score.
Consider AGTGTTTG, for which the binding signal was 0.336 ± 0.0138 E-score.
CGTGTTCC: the binding signal came to 0.34 ± 0.0151 E-score.
For the sequence ACACGTCT, the binding signal worked out at 0.344 ± 0.0192 E-score.
Turning to CCCGCCGC, the binding signal is 0.184 ± 0.0289 E-score.
For CTACACGC, the binding signal came to 0.4033 ± 0.000742 E-score.
AGGACACC: the binding signal was found to be 0.4835 ± 0.000969 E-score.
With CCATTACA, the binding signal is 0.162 ± 0.00552 E-score.
The figure for TCGGTGCA is 0.232 ± 0.0114 E-score.
As to ACCCACGC, the binding signal came out at 0.171 ± 0.00328 E-score.
As for GTGTACCA, the binding signal amounted to 0.4446 ± 0.00264 E-score.
With GTGTGACA, the binding signal is 0.436 ± 0.0156 E-score.
To GGCGTTAC belongs 0.154 ± 0.00446 E-score; to GCGAGACA, 0.249 ± 0.00462 E-score.
The figure for CCCCCGCC is 0.228 ± 0.0364 E-score.
Consider AGAGTAAC, for which the binding signal worked out at 0.163 ± 0.0176 E-score.
Consider GGTATCAC, for which the binding signal turned out to be 0.3993 ± 0.00177 E-score.
AATGATCC: the binding signal stood at 0.17 ± 0.0375 E-score.
For GCGTCCTA, the binding signal was determined as 0.168 ± 0.0119 E-score.
In the case of CGACACCG, the binding signal stood at 0.4907 ± 0.00417 E-score.
As for AGTGTCCC, the binding signal turned out to be 0.379 ± 0.0227 E-score.
Regarding GTATACAA, the binding signal worked out at 0.155 ± 0.0122 E-score.
As to GACCCCCC, the binding signal worked out at 0.248 ± 0.0557 E-score.
With ACTCCGCA, the binding signal came to 0.225 ± 0.0283 E-score.
As to GAGTACAC, the binding signal came out at 0.4362 ± 0.00255 E-score.
As for CACGCCCC, the binding signal is 0.29 ± 0.0136 E-score.
To CACTTTAC belongs 0.221 ± 0.0328 E-score.
Regarding ATTTTACA, the binding signal was 0.19 ± 0.0629 E-score.
For ACTCCACT, the binding signal is 0.263 ± 0.0258 E-score.
The figure for CCTACCCG is 0.183 ± 0.0228 E-score; for GGTGCGTA it is 0.161 ± 0.0186 E-score; for ACCCTCCC it is 0.211 ± 0.0163 E-score.
In the case of AACACCTA, the binding signal came out at 0.444 ± 0.00846 E-score.
Turning to ACCCGAAC, the binding signal turned out to be 0.173 ± 0.0027 E-score.
TGAACACA: the binding signal worked out at 0.173 ± 0.0727 E-score.
Turning to ACACCTTC, the binding signal amounted to 0.46 ± 0.0107 E-score.
The figure for CACACGAC is 0.237 ± 0.00357 E-score; for AGTACACA it is 0.253 ± 0.0191 E-score.
As for ACCAGGTA, the binding signal stood at 0.241 ± 0.0242 E-score.
As to ACGTGTCG, the binding signal is 0.383 ± 0.00518 E-score.
As to GAAGATAC, the binding signal is 0.16 ± 0.0546 E-score.
On to TACTCCCA, for which the binding signal came to 0.16 ± 0.038 E-score.
Turning to ATATACCG, the binding signal came to 0.15 ± 0.0185 E-score.
With CACGACTA, the binding signal was determined as 0.22 ± 0.0605 E-score.
Turning to GATATCCC, the binding signal amounted to 0.193 ± 0.0406 E-score.
In the case of ACACTCCA, the binding signal amounted to 0.373 ± 0.0149 E-score.
Regarding CACTCGGC, the binding signal was 0.237 ± 0.0125 E-score.
In the case of ACCCAGAA, the binding signal stood at 0.179 ± 0.00761 E-score.
To CCCAAACA belongs 0.208 ± 0.0371 E-score; to CCCCTCAG, 0.251 ± 0.0116 E-score.
